This passage reports outcome results from PubChem BioAssay AID488911 (Broad Institute, 2010).

Results with a measured potency or affinity are listed apart. Activity calls are given as the source filed them.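 Rule for the calls: active = falling signal whose fitted half-effect dose is at or below ten times the top valid dose; inconclusive = flat fit showing a moderate drop, or a poor fit; inactive = the rest.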

This assay in a line: NIH-3T3 viability with fluconazole co-treatment – cell-based, Alamar Blue, dry powder, set 2, cytotoxicity control for antifungal resistance reversal project, dose response (AID 488911). As to conditions: 48 h; series mostly up to 26 µM.
On to `Cc1cc(N2CCN(C(=O)c3ccc(Cl)cc3)CC2)c2ccccc2n1`, for which the outcome was inactive.

`COc1ccc(C(=O)N2CCN(c3ccnc4cc(Cl)ccc34)CC2)cc1`: the outcome was inactive.

Consider `O=C(c1ccccc1Cl)N1CCN(c2ccnc3cc(Cl)ccc23)CC1`, for which the outcome was inactive.

As to `CCCC(=O)N1CCN(c2ccnc3cc(Cl)ccc23)CC1`, the result was inactive.

`O=C(Nc1ccc(Cl)cc1)N1CCN(c2ccnc3cc(Cl)ccc23)CC1`: the result was inactive.

In the case of `O=C(C1CCCC1)N1CCN(c2ccnc3cc(Cl)ccc23)CC1`, the result was inactive.

Regarding `Cc1cc(N2CCN(C(=O)c3ccc(Cl)cc3)CC2)c2ccc(F)cc2n1`, the outcome was inactive.

Turning to `O=C(c1ccc(Cl)cc1)N1CCN(c2ccnc3ccc(Cl)cc23)CC1`, the result was inactive.

Regarding `O=C(c1ccc(Cl)cc1)N1CCN(c2ccnc3cc(Cl)ccc23)CC1`, the outcome was inactive.

For the molecule `CC(C)C(=O)N1CCN(c2ccnc3cc(Cl)ccc23)CC1`, the outcome was inactive.

For the molecule `O=C(c1ccc(Cl)cc1)N1CCN(c2ccccn2)CC1`, the result was inactive.

With `Clc1ccc2c(N3CCNCC3)ccnc2c1`, the outcome was inactive.

In the case of `O=C(c1ccc(Cl)cc1)N1CCN(c2ncnc3ccccc23)CC1`, the result was inactive.

Consider `N#Cc1ccc(N2CCN(C(=O)c3ccc(Cl)cc3)CC2)nc1`, for which the outcome was inactive.

As to `O=C(c1ccc(Cl)nc1)N1CCN(c2ccnc3cc(Cl)ccc23)CC1`, the result was inactive.

For the molecule `O=C(c1ccc(Cl)cn1)N1CCN(c2ccnc3cc(Cl)ccc23)CC1`, the outcome was inactive.

For the molecule `O=C(C1CCC1)N1CCN(c2ccnc3cc(Cl)ccc23)CC1`, the result was inactive.

`COCCC(=O)N1CCN(c2ccnc3cc(Cl)ccc23)CC1`: the outcome was inactive.

Regarding `O=C(c1ccc(Cl)cc1)N1CCN(c2ccnc3ccccc23)CC1`, the result was inactive.

In the case of `O=C(c1ccc(Cl)cc1)N1CCN(c2ccncc2)CC1`, the outcome was inactive.

For `O=C(C1CCCCC1)N1CCN(c2ccnc3cc(Cl)ccc23)CC1`, the outcome was inactive.

For the molecule `O=C(c1ccc(Cl)cc1)C1CCN(c2ccnc3cc(Cl)ccc23)CC1`, the outcome was inactive.

`CC1CN(c2ccnc3cc(Cl)ccc23)CCN1C(=O)c1ccc(Cl)cc1` (stereo unspecified): the outcome was inactive.

As to `O=C(c1ccc(F)cc1)N1CCN(c2ccnc3cc(Cl)ccc23)CC1`, the result was inactive.

Take `O=C(c1cccc(Cl)c1)N1CCN(c2ccnc3cc(Cl)ccc23)CC1`: the result was inactive.

For `O=C(c1ccc(Cl)cc1)N1CCNCC1`, the result was inactive.

With `CC(C)CC(=O)N1CCN(c2ccnc3cc(Cl)ccc23)CC1`, the outcome was inactive.

For the molecule `COc1ccc2c(N3CCN(C(=O)c4ccc(Cl)cc4)CC3)ccnc2c1`, the result was inactive.

As for `O=C(c1ccc(Cl)cc1)N1CCN(c2ncnc3nc[nH]c23)CC1`, the result was inactive.

As to `O=C(c1ccc(Cl)cc1)N1CCCN(c2ccnc3cc(Cl)ccc23)CC1`, the outcome was inactive.

On to `COc1cccc2c(N3CCN(C(=O)c4ccc(Cl)cc4)CC3)cc(C)nc12`, for which the result was inactive.
